Laboratory results: PubChem BioAssay (Tox21)
Records with an inconclusive call do not appear. Activity calls are given as the source filed them. Unless noted, calls come from the whole dose curve; as a rule, active = well fitted curve in the direction sought with a large enough effect in the repeat runs; inconclusive = weak or mixed curves; inactive = no such curve, though single readings can be large; an effect the other way counts as inactive or inconclusive.

Legend:
[1] = qHTS assay for small molecule agonists of the p53 signaling pathway (AID 651631; calls by dose curve; note: nearly all actives have a fitted effect of over 15% in size)
How it was run: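 We treat p53RE-bla HCT-116 cells with compounds for 16 h at 37 °C, add LiveBLAzer B/G FRET substrate for 2 h at room temperature, and measure fluorescence intensity.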

[2] = qHTS assay for small molecule agonists of the p53 signaling pathway - cell viability (AID 651633; calls by dose curve;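 note: p53RE-bla HCT reporter cells with a stable beta-lactamase p53 reporter; nearly all actives have a fitted effect of over 30% in size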)
How it was run: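 Viability counter-read: CellTiter-Glo luminescence (30 min, room temperature) in the same p53RE-bla plates. These plates had been exposed to compounds for 16 h at 37 C.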

[3] = qHTS assay for small molecules that induce genotoxicity in human embryonic kidney cells expressing luciferase-tagged ATAD5 - cell viability (AID 651634; calls by dose curve; note: nearly all actives have a fitted effect of over 25% in size)
How it was run: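 Viability read: CellTiter-Fluor fluorescence, 30 min at 37C. Cells: HEK293T, luciferase-tagged ATAD5. Exposure: 15.5 hr, 37C, 5% CO2, compound or DMSO vehicle.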

[4] = qHTS assay for small molecule disruptors of the mitochondrial membrane potential - cell viability (AID 720634; calls by dose curve;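 note: human HepG2 liver cancer cells; nearly all actives have a fitted effect of over 20% in size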)
How it was run: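 HepG2, 1 hr compound, 37 C. ATP luminescence via CellTiter-Glo, 30 min RT, same well as m-MPI.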

[5] = qHTS assay to test for compound auto fluorescence at 590 nm (red) in HepG2 cells (AID 720674)
How it was run: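 Red autofluorescence (Ex/Em 540/590 nm, Rose Bengal sodium equivalents) was measured in HepG2 cells, 2,000 per well in MEM plus 10% FBS, plated overnight at 37 C. Readings were taken 1 hr after adding 23 nL compound or DMSO, at 37 C and 5% CO2.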

[6] = qHTS assay to test for compound auto fluorescence at 535 nm (green) in HepG2 cells (AID 720675)
[7] = qHTS assay to test for compound auto fluorescence at 460 nm (blue) in HEK293 cells (AID 720678)
How it was run: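 Blue read-out at excitation 405 nm and emission 460 nm follows overnight compound exposure of HEK293 cells at 37C in 5% CO2. Activity is given as auto fluorescence equivalency to triamterene.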

[8] = qHTS assay to test for compound auto fluorescence at 590 nm (red) in HEK293 cells (AID 720679)
How it was run: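 Red channel, Ex/Em 540/590nm; signal expressed as equivalency to Rose Bengal sodium. HEK293, 2,000 cells/well, 10% dialyzed FBS; 23 nL compound pinned after 4-5 hr attachment; overnight 37C/5% CO2 before reading.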

[9] = qHTS assay to test for compound auto fluorescence at 460 nm (blue) in HEK293 cell free culture (AID 720681)
How it was run: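 Blue fluorescence (Ex 405/Em 460 nm, triamterene-equivalent) was read immediately after pin transfer of compound or DMSO into medium (DMEM, 10% FBS) without cells.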

[10] = qHTS assay to test for compound auto fluorescence at 535 nm (green) in HEK293 cell free culture (AID 720682)
How it was run: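 Green-channel intensity (Ex/Em 485/535 nm) was recorded from compound-treated wells containing only DMEM with 10% FBS. Fluorescein provided the equivalency standard.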

[11] = qHTS assay to test for compound auto fluorescence at 590 nm (red) in HepG2 cell free culture (AID 720684)
How it was run: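 Plate contents were MEM with 10% FBS plus test compound or DMSO, no cells. Fluorescence was recorded with 540 nm excitation and 590 nm emission.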

[12] = qHTS assay to test for compound auto fluorescence at 460 nm (blue) in HepG2 cell free culture (AID 720685)
How it was run: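 Compound (23 nL) or DMSO pinned into cell-free MEM with 10% FBS; blue fluorescence read at 405/460 nm excitation/emission, expressed as auto-fluorescence equivalency to triamterene.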

[13] = qHTS assay to test for compound auto fluorescence at 535 nm (green) in HepG2 cell free culture (AID 720686)
[14] = qHTS assay to test for compound auto fluorescence at 460 nm (blue) in HepG2 cells (AID 720687)
How it was run: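 Blue-channel autofluorescence (Ex/Em 405/460 nm, triamterene-equivalent) was measured after 1 hr compound exposure at 37 C, 5% CO2. Cells were HepG2, plated overnight at 37 C in MEM plus 10% FBS.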

[15] = molecular target: Glucocorticoid receptor (Homo sapiens) (UniProt P04150); assay: qHTS assay to identify small molecule agonists of the glucocorticoid receptor (GR) signaling pathway (AID 720691; active = well fitted activation curve with a large enough effect in the signal ratio in the repeat runs, not every such curve was filed as active; the % refers to the signal ratio); settings: GR-bla HeLa, beta-lactamase reporter ratio, 18 h; activation: at 62.4 µM (top of the series)
How it was run: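 qHTS in GR-bla HeLa cells: 4 h settling at 37 C/5% CO2, 18 h compound incubation at 37 C, 2 h LiveBLAzer B/G FRET substrate at room temperature, fluorescence intensity measured.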

[16] = qHTS assay for small molecules that induce genotoxicity in human embryonic kidney cells expressing luciferase-tagged ATAD5 (AID 651632); note: nearly all actives have a fitted effect of over 15% in size
How it was run: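 Luminescent reporter readout, HEK293T ATAD5-luc line: 16 hr drug exposure (37C, 5% CO2) followed by Amplite, 30 min RT.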

[17] = qHTS assay for small molecule disruptors of the mitochondrial membrane potential (AID 720635)
How it was run: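 Mitochondrial membrane potential tracked with Mito-MPS dye, red aggregates (ex 540/em 590 nm) against green monomers (ex 490/em 535 nm). Compound treatment 1 hr at 37C, dye 30 min in HepG2.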

[18] = qHTS assay to test for compound auto fluorescence at 535 nm (green) in HEK293 cells (AID 720680)
[19] = qHTS assay to test for compound auto fluorescence at 590 nm (red) in HEK293 cell free culture (AID 720683)
How it was run: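 Red-channel autofluorescence of compounds in culture medium (DMEM, 10% FBS), no cells, measured at 540/590 nm. Rose Bengal sodium is the reference fluorophore for equivalence.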

[20] = molecular target: Glucocorticoid receptor (Homo sapiens) (UniProt P04150); assay: qHTS assay to identify small molecule antagonists of the glucocorticoid receptor (GR) signaling pathway (AID 720692; active = well fitted inhibition curve with a large enough effect in the signal ratio in the repeat runs, not every such curve was filed as active; the % refers to the signal ratio)
How it was run: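 Inhibition of glucocorticoid signalling is measured in HeLa cells with a GRE-controlled beta-lactamase reporter; cells are co-treated with compound and 5 nM dexamethasone (final) for 18 h before FRET substrate readout.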

Measured: Potency

Glucocorticoid receptor (Homo sapiens), sequence (P04150 whole entry, looked up): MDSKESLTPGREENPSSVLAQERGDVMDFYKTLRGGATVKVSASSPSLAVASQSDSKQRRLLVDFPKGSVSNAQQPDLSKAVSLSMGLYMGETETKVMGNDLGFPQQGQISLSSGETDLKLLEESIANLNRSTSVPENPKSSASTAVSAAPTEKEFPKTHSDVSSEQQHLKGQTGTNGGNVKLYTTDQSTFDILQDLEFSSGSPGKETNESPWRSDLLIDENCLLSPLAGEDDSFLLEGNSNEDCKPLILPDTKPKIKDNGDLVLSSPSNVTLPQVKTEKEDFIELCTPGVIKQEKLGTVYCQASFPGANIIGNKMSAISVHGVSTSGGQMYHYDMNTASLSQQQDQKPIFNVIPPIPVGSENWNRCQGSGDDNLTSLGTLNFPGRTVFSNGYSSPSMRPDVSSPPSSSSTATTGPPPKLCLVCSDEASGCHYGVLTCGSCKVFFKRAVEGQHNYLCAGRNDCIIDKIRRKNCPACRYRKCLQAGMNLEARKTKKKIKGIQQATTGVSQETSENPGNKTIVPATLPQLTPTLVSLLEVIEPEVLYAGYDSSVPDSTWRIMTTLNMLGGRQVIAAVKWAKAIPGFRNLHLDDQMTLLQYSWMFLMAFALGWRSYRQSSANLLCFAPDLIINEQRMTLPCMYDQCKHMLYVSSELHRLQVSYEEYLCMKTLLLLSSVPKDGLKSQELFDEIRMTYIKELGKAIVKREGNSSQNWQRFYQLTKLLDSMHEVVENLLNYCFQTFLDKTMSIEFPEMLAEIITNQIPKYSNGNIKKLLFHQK

CCOC(=O)NNc1nncc2ccccc12
inactive: [1] | [2] | [3] | [4] | [5] | [6] | [7] | [8] | [9] | [10] | [11] | [12] | [13] | [14] | [15]

CCCC(C)=O
inactive: [1] | [16] | [2] | [4] | [17] | [6] | [7] | [8] | [18] | [9] | [10] | [19] | [11] | [13] | [14] | [15] | [20]

CCc1cccc(C)c1N
inactive: [1] | [2] | [3] | [4] | [17] | [5] | [6] | [7] | [8] | [10] | [19] | [11] | [12] | [13] | [14] | [15] | [20]

C/C=C1/CC2C=CC1C2 (stereo not drawn)
inactive: [1] | [16] | [2] | [4] | [5] | [6] | [7] | [8] | [18] | [9] | [10] | [11] | [12] | [13] | [14] | [15] | [20]

O=C(O)CC(C(=O)O)C(CC(=O)O)C(=O)O (stereo not drawn)
inactive: [1] | [2] | [4] | [17] | [6] | [7] | [8] | [9] | [10] | [19] | [11] | [12] | [13] | [14] | [15] | [20]

OCCOCCOCCO
inactive: [1] | [2] | [3] | [4] | [17] | [5] | [6] | [7] | [8] | [10] | [19] | [11] | [12] | [13] | [14] | [15] | [20]

CN(C)CCC(c1ccccc1)c1ccccn1 (stereo not drawn)
inactive: [1] | [2] | [3] | [4] | [6] | [7] | [8] | [10] | [11] | [12] | [13] | [14] | [15] | [20]

C[C@H]1C[C@@H]2[C@H]([C@@H](O)C[C@@]3(C)[C@H]2CC[C@]3(O)C(=O)CO)[C@@]2(C)C=CC(=O)C=C12
inactive: [1] | [16] | [2] | [4] | [5] | [6] | [7] | [8] | [18] | [10] | [11] | [13] | [14]

O=C(O)c1ccc2c(c1)C(=O)OC2=O
inactive: [1] | [16] | [2] | [4] | [17] | [6] | [7] | [8] | [18] | [10] | [19] | [11] | [12] | [13] | [14] | [15] | [20]
